Test results published in PubChem BioAssay AID1845227 (National Center for Advancing Translational Sciences (NCATS), 2023).
Results filed as inconclusive are left out. Unmarked numbers belong to inactive results. The call rests on the fitted dose curve; in most records, active means well fitted inhibition curve with a large enough effect; inconclusive means small, poorly fitted or top-dose-only effect; inactive means no such curve, though single readings can be large or run the other way.

target: Luciferin 4-monooxygenase (Photinus pyralis) (UniProt P08659); test: Confirmatory firefly luciferase (FLuc) qHTS assay for identification of artifact compounds; conditions: purified FLuc enzyme, luminescence, 5 min; series mostly up to 38.9 µM; activity change, negative = inhibition: at the top concentration;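 further: 0% = DMSO and -100% = no enzyme control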
Summary of the method: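 Compounds were preincubated 15 min at room temperature with 10 uM D-luciferin and 10 uM ATP in Tris acetate pH 7.6. 10 nM Photinus pyralis luciferase was then added, and luminescence was read after 5 min.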

| SMILES | activity change, negative = inhibition |
| --- | --- |
| O=C(/C=C/c1ccc(O)c(O)c1)c1ccc(O[C@@H]2O[C@H](CO)[C@@H](O)[C@H](O)[C@H]2O)c(O)c1O | -6.71% |
| Ic1ccc(Nc2nc(NCCN3CCOCC3)nc(N3CCOCC3)n2)cc1 | 1.03% |
| COc1ccc2cc3cc(C(=O)N4CCN(c5ccccc5F)CC4)oc3nc2c1 | -0.424% |
| CCC(CC)c1nn2c(=O)cc(COc3ccc(NC(=O)c4ccccc4C)cc3)nc2s1 | -1.2% |
| CC1(C)OC2CC(=O)OCC23C1CC(=O)C1(C)C3CC[C@@]2(C)[C@H](c3ccoc3)OC(=O)C3OC312 (some centres undefined) | 3.02% |
| Cc1cc(C)n2ncc(C(=O)Nc3ccc(-c4cn[nH]c4)cc3)c2n1 | 1.98% |
| O=S(=O)(c1ccc2c(c1)OCCO2)N1CCN(S(=O)(=O)c2c(F)cccc2F)CC1 | 20.4% |
| CCc1ccc(S(=O)(=O)c2nnn3c2nc(N2CCOCC2)c2sccc23)cc1 | 0.839% |
| COc1ccc(OC(=O)c2nc(SCc3ccccc3C)ncc2Cl)cc1 | 10.8% |
| Nc1nc2nc(-c3ccc(Cl)cc3)cc(C(F)(F)F)n2n1 | 3.35% |
| COc1ccc(CCNC(=O)c2c(C)oc3ncn(C)c(=O)c23)c(OC)c1 | 6.96% |
| Cc1ccc(Nc2c(-c3ccc(C)cc3)nc3c(C)cccn23)cc1 | -2.92% |
| Cc1ccc2nc(-c3cccs3)c(Nc3ccccc3)n2c1 | -9.97% |
| CCCCNS(=O)(=O)c1ccc2nc(-c3cccnc3)cc(C(=O)NCCC)c2c1 | -2.26% |
| O=c1cc(-c2ccc(O)cc2)oc2cc(O[C@@H]3O[C@H](CO)[C@H](O)[C@H](O)[C@H]3O)cc(O)c12 | 4.69% |
| Cc1ccccc1CNC(=O)C(C)N(c1ccccc1)S(C)(=O)=O (centres undefined) | 4.48% |
| Cc1ccc(OC(C)C(=O)NCC2(N3CCOCC3)CCCCC2)cc1C (centres undefined) | 1.36% |

| SMILES | activity change, negative = inhibition |
| --- | --- |
| O=C(Nc1cc(-c2ccc(Cl)cc2)no1)c1ccc(F)cc1 | -4.74% |
| O=C(Nc1ccc(Br)cc1)c1cc(-c2cccs2)nc2ccccc12 | -3.02% |
| CN[C@@H]1[C@@H](O[C@H]2O[C@H](CO)[C@@H](N)[C@H](O)[C@H]2O)O[C@H]2C[C@@H](N)[C@@H](O[C@H]3[C@H](O)[C@@H](O)[C@H](N)C[C@@H]3N)O[C@@H]2[C@@H]1O | -2.91% [at 13.1 µM] |
| CO[C@@H]1[C@@H](O[C@@H]2O[C@H](C)[C@@H](O[C@H]3C[C@@](C)(O)[C@@H](OC(=O)CC(C)C)[C@H](C)O3)[C@H](N(C)C)[C@H]2O)[C@@H](CC=O)C[C@@H](C)C(=O)/C=C/C2OC2C[C@@H](C)OC(=O)C[C@H]1OC(C)=O (some centres undefined) | 6.04% |
| Cc1ccc(-c2nc(S(=O)(=O)c3ccc(C)cc3)c(N3CCCCC3)o2)cc1 | -2.08% |
| CCCCN(CCCC)C(=O)c1cc2c(=O)n3ccccc3nc2s1 | 2.17% |
| CO[C@H]1[C@@H](O)[C@H](N)[C@@H](O[C@H]2O[C@H]([C@H](C)N)CC[C@H]2N)[C@H](O)[C@@H]1N(C)C(=O)CN | -3.49% |
| c1cc(CNc2ccnc(-c3ccc4c(c3)OCO4)n2)ccn1 | -17.7% |
| COc1ccccc1NC(=O)CSC1=Nc2ccccc2C2=NC(CC(=O)NCc3ccccc3)C(=O)N12 (centres undefined) | 4.1% |
| Cn1c(=O)[nH]c2cc(-c3noc(-c4cccc(Cl)c4)n3)ccc21 | 53% |
| CC(C)(C)OC(=O)N1CCC[C@H]1C(=O)N1CCC(C(=O)N[C@H](Cc2ccccc2)C(=O)NCc2ccc(F)cc2)CC1 | 0.258% [at 78.4 µM] |
| COCCn1c(C)cc(O)c(C(c2ccc(OC)cc2)N2CCN(c3ccccc3)CC2)c1=O (centres undefined) | -0.651% |
| CC1=C(C(=O)Nc2ccc(Cl)cc2)C(c2ccccc2C)n2ncc(C(=O)Nc3ccc(C)cc3)c2N1 (centres undefined) | 1.58% |
| [O][C@H]1[C@@H](O)[C@@H](CO)O[C@@H](O[C@@H]2[C@@H]3OC[C@H]2O[C@H](O[C@@H]2[C@@H](O)[C@H](C[C@@H]4[C@@H]5OC[C@H]4O[CH][C@@H]5O)O[C@H](CO)[C@@H]2OS(=O)(=O)O)[C@@H]3OS(=O)(=O)O)[C@@H]1O | -2.24% |
| CCOC(=O)c1ccccc1Nc1cc(C)nc2nc(-c3ccco3)nn12 | 4.05% |
| O=c1oc2ccc(Br)cc2cc1-c1csc(-c2ccc(Cl)cc2)n1 | 1.83% |
| Cc1cc(-c2ccccc2)n2nc(-c3ccc(Cl)cc3)cc2n1 | -0.184% |
